Screening results as filed in PubChem BioAssay.
S-ASM inh: human S-ASM enzyme inhibition. 340,000 compounds, 0.006% hits. placental ASM, HMU-PC fluorogenic substrate, 60 min. Potency, µM (doses to about 57.5 µM), most hits filed as inhibitors
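Fluorogenic HMU-PC substrate (9 uM final) is turned over by placental ASM in 60 min at 37 C after a 10 min compound preincubation. Reaction ended by alkaline stop (pH 10), with fluorescence read at 386/447 nm.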
Menin MLL FP FL: menin-MLL binding inhibition, fluorescein peptide; Fluorescence polarization, fluorescein-MLL peptide displacement from menin; FP activity change, % at 61.4 µM; 290,000 tested, under 10 active; AID 1766; active means well fitted curve in the direction sought with a large enough effect in the polarisation, not every such curve was filed as active; inconclusive means small, poorly fitted or top-dose-only effect, or effect the other way, or a change in a side signal; inactive means no such curve, though single readings can be large or run the other way; the % refers to the polarisation
MBNL1 CUG block: MBNL1-poly(CUG) RNA binding inhibition; Q9NR56; TR-FRET MBNL1-His/biotin-(CUG)12 binding, 665/545 ratio; Potency, µM (titrated, usually from 57.5 µM), most hits filed as inhibitors; 280,000 compounds, 0.036% hits; active means well fitted inhibition curve with a large enough effect in the signal ratio, with a control signal flat, not every such curve was filed as active; inconclusive means small, poorly fitted or top-dose-only effect, or effect the other way, or a change in a side signal; inactive means no such curve, though single readings can be large or run the other way; the % refers to the signal ratio
Target sequence (Q9NR56 whole entry, looked up): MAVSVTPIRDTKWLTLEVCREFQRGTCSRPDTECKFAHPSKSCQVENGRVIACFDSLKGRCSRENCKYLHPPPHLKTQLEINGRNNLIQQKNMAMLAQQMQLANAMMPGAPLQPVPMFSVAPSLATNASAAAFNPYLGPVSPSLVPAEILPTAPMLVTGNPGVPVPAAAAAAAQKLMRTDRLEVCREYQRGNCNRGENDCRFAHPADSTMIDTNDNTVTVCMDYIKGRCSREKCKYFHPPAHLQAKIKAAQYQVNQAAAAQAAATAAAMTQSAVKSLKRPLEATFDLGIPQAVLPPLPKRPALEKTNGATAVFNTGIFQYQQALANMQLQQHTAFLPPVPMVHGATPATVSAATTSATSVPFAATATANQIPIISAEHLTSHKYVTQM
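Compound titration spanned 92 nM–58 uM against the MBNL1-His/biotin-(CUG)12 complex. After 60 min at room temperature with 5 nM streptavidin-XL665 and 0.055 ng/ul terbium anti-His, ratiometric 665/545 nm emission (Ex 340 nm) normalized to controls.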
CXXC DNA block: inhibitors of human MLL CXXC domain-DNA interaction. Potency, µM (titrated, usually from 115 µM), actives largely listed as inhibitors. 290,000 compounds, 0.037% hits. AID 2662. MLL-CXXC / FITC-HOXA9 DNA fluorescence polarization; active means well fitted inhibition curve with a large enough effect in the polarisation, with a control signal flat, not every such curve was filed as active; inconclusive means small, poorly fitted or top-dose-only effect, or effect the other way, or a change in a side signal; inactive means no such curve, though single readings can be large or run the other way; the % refers to the polarisation
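Steps: dispense CXXC domain solution (7 uM) → pin compounds or unlabeled HOX-A9 DNA control → 5 min ambient → add FLSN-HOX-A9 solution (50 nM) → spin → 30 min ambient → fluorescence polarization. Tris pH 7.5/NaCl/DTT/BSA buffer.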
Menin-MLL TR inh: displaces Texas Red mutant MLL peptide from human menin; O00255; Menin + Texas Red MLL mutant peptide, fluorescence polarization; Potency, µM (highest dose often 61.6 µM), hits mostly inhibitors; 270,000 compounds, 0.23% hits; AID 1768; active means well fitted inhibition curve with a large enough effect in the polarisation, with a control signal flat, not every such curve was filed as active; inconclusive means small, poorly fitted or top-dose-only effect, or effect the other way, or a change in a side signal; inactive means no such curve, though single readings can be large or run the other way; the % refers to the polarisation
Akt phos inh: inhibitors of Akt phosphorylation; Neuro2A IGF-stimulated pAkt S473 HTRF, 20 min; active compounds read low; activity change, % for hits at 50 µM; 360,000 compounds, 0.32% hits; AID 651550; in the data active means activity change below about -80%; inconclusive means mostly about -51% to -80%
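Neuro2A cells (4,500/well, DMEM with 0.5% FBS) were treated with compound at a single 50 µM final concentration, stimulated with 6 nM IGF for 20 min at 37 °C, and lysed. Phospho-Akt Ser473 was read by HTRF as 665/615 ratio ×10^4.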
MLL CXXC FP-Fl: disrupts human MLL CXXC domain binding to DNA | shares compounds with CXXC DNA block | MLL CXXC-DNA binding, fluorescein FP | Potency, µM (titrated, usually from 345 µM), most hits filed as inhibitors | 200 compounds, 70% hits | AID 624160; further: nearly all actives have a fitted effect of over 80% in size
MLL CXXC FP-TR: MLL CXXC-DNA interaction inhibition, Texas Red FP; Potency, µM (top dose mostly 345 µM), hits mostly inhibitors; shares compounds with CXXC DNA block; MLL CXXC-DNA binding, Texas Red fluorescence polarization; 200 compounds, 40% hits; AID 624161; further: nearly all actives have a fitted effect of over 75% in size
MLL CXXC TRF: inhibitors of human MLL CXXC domain-DNA interaction, HTRF format; Potency, µM (top dose mostly 172 µM), most hits filed as inhibitors; shares compounds with CXXC DNA block; MLL CXXC-DNA binding, HTRF, biochemical; 210 compounds, 30% hits; further: nearly all actives have a fitted effect of over 80% in size
MBNL1 TRFRET: blocks human MBNL1 binding to CUG repeat RNA, TR-FRET validation; TR-FRET MBNL1-His / biotin-(CUG)12 binding, 60 min; AID 493199; shares compounds with MBNL1 CUG block; Potency, µM (highest dose often 57.6 µM), most hits filed as inhibitors; 140 compounds, 50% hits
MBNL1 AlphaScrn: MBNL1-CUG RNA binding inhibition, AlphaScreen validation; Potency, µM (highest dose often 57.7 µM), most hits filed as inhibitors; shares compounds with MBNL1 CUG block; AlphaScreen MBNL1-His / biotin-(CUG)12 binding; 140 compounds, 30% hits; AID 493205
MBNL1 HTRF CS: hit in HTRF counterscreen for MBNL1-poly(CUG) binding inhibitors | shares compounds with MBNL1 CUG block | His-Menin/biotin-MLL peptide TR-FRET counterscreen | Potency, µM (top dose mostly 57.6 µM), most hits filed as inhibitors | 120 compounds, 20% hits
Numbers stand for hits. Hits are enriched below; roughly 0.45% of the tested compounds scored in any of these assays. Unless noted, the call rests on the fitted dose curve; in most records, active means well fitted curve in the direction sought with a large enough effect; inconclusive means small, poorly fitted or top-dose-only effect, or another doubt; inactive means no such curve, though single readings can be large; an effect the other way counts as inactive or inconclusive.

`CSc1ccc(Cn2c(C)c(C(=O)NCc3cccc(C)c3)sc2=O)cc1` gave Akt phos inh inactive.
Screening O=C(Nc1cccc(C(=O)Nc2ccc(S(=O)(=O)O)c3cc(S(=O)(=O)O)cc(S(=O)(=O)O)c23)c1)Nc1cccc(C(=O)Nc2ccc(S(=O)(=O)O)c3cc(S(=O)(=O)O)cc(S(=O)(=O)O)c23)c1 returned Menin MLL FP FL inconclusive, MBNL1 CUG block inconclusive, CXXC DNA block 16µM, Menin-MLL TR inh inactive, MLL CXXC FP-Fl 28µM, MLL CXXC FP-TR 100µM and MLL CXXC TRF 39µM.
Screening Cn1c(Cc2ccccc2)nnc1SCC(=O)NC1CC1 returned S-ASM inh inactive, Menin MLL FP FL inactive, MBNL1 CUG block inactive, CXXC DNA block inactive, Menin-MLL TR inh inactive and Akt phos inh inactive.
For COC(=O)NCc1cc2cc(Cl)ccc2[nH]1 the results were S-ASM inh inactive, Menin MLL FP FL inactive, MBNL1 CUG block 40µM, CXXC DNA block inactive, Menin-MLL TR inh inactive, Akt phos inh inactive, MBNL1 TRFRET inactive, MBNL1 AlphaScrn inactive and MBNL1 HTRF CS inactive.
`C=CCNC(=O)c1ccccc1NC(=O)C1CC(=O)N(C(C)C)C1` (stereo not drawn) gave S-ASM inh inactive, Menin MLL FP FL inactive, MBNL1 CUG block inactive, CXXC DNA block inactive, Menin-MLL TR inh inactive and Akt phos inh inactive.
For O=C(c1cc(-c2ccccc2Cl)nc2ccc(Br)cc12)N1CCN(c2ccccn2)CC1 the results were S-ASM inh inactive and Akt phos inh inactive.
For CCOC(=O)c1c(-c2ccc(C)o2)csc1NC(=O)CSc1ncn[nH]1 the results were S-ASM inh inactive, Menin MLL FP FL inactive, MBNL1 CUG block inactive, CXXC DNA block inactive, Menin-MLL TR inh inactive and Akt phos inh inactive.
`CC(=O)c1c(O)cc(O)c(C(C)=O)c1O` gave S-ASM inh inactive, Menin MLL FP FL inactive, MBNL1 CUG block inactive, CXXC DNA block inactive and Akt phos inh inactive.
Cc1c(Cc2ccccc2)c(=O)oc2c(CN(C)C)c(O)c(Cl)cc12 was read as S-ASM inh inactive, Menin MLL FP FL inactive, MBNL1 CUG block inconclusive, CXXC DNA block inactive, Menin-MLL TR inh inactive and Akt phos inh inactive.
Screening CCc1ccc(S(=O)(=O)/N=C2\C=C(Nc3ccc(C(=O)O)cc3)C(=O)c3ccccc32)cc1 returned S-ASM inh inactive, Menin MLL FP FL inactive, MBNL1 CUG block inconclusive, CXXC DNA block 13µM, Menin-MLL TR inh inconclusive, Akt phos inh inactive, MLL CXXC FP-Fl 40µM, MLL CXXC FP-TR inconclusive and MLL CXXC TRF inactive.
CCCN1C(=O)/C(=C/c2nc3ccccc3c(=O)[nH]2)c2ccccc21 was read as S-ASM inh inactive, Menin MLL FP FL inactive, MBNL1 CUG block inconclusive, CXXC DNA block inactive, Menin-MLL TR inh inactive and Akt phos inh inactive.
For CC1=NN(c2ccccc2)C(=O)/C1=C/c1cccc(C)c1 the results were S-ASM inh inactive, Menin MLL FP FL inconclusive, MBNL1 CUG block inactive, CXXC DNA block inconclusive, Menin-MLL TR inh inconclusive, Akt phos inh inactive, MLL CXXC FP-Fl 45µM, MLL CXXC FP-TR inconclusive and MLL CXXC TRF inactive.
O=c1c2ccccc2sn1-c1cccc(Cl)c1 was read as Akt phos inh inactive.
`C[C@@H](CSc1ccc(Br)cc1)CN1CC[C@H](O)CCC1=O` gave S-ASM inh inactive and Akt phos inh inactive.
Screening C#CCOCCOCCOCCNc1nc(N2CCN(C(=O)[C@H](CCCCN)n3cc([C@@H](N)C(C)CC)nn3)CC2)nc(N2CCN(C(=O)[C@H](CCCCN)n3cc([C@@H](N)CO)nn3)CC2)n1 (stereo partly drawn) returned Menin MLL FP FL inactive, MBNL1 CUG block inconclusive, CXXC DNA block 79µM, Menin-MLL TR inh inactive, MLL CXXC FP-Fl 5.6µM, MLL CXXC FP-TR inactive and MLL CXXC TRF inactive.
For COc1cc(/C=C2/C(=O)c3cccc([N+](=O)[O-])c3C2=O)c(Br)cc1O the results were S-ASM inh inactive, Menin MLL FP FL inactive, CXXC DNA block 28µM, Menin-MLL TR inh inconclusive, Akt phos inh inactive, MLL CXXC FP-Fl 40µM, MLL CXXC FP-TR 80µM and MLL CXXC TRF inconclusive.
Screening O=C1C=C(O)c2cccc3cccc1c23 returned S-ASM inh inactive, Menin MLL FP FL inconclusive, MBNL1 CUG block inactive, CXXC DNA block inconclusive, Menin-MLL TR inh inconclusive, Akt phos inh inactive, MLL CXXC FP-Fl 113µM, MLL CXXC FP-TR inactive and MLL CXXC TRF inactive.
`CCCCCNC(=O)CCn1c(=O)oc2ccccc21` gave S-ASM inh inactive, Menin MLL FP FL inactive, MBNL1 CUG block inactive, CXXC DNA block inactive, Menin-MLL TR inh inactive and Akt phos inh inactive.
For CCc1cccc2c1NC1(CCCC1)CC2C (stereo not drawn) the results were S-ASM inh inactive, Menin MLL FP FL inactive, MBNL1 CUG block inactive, CXXC DNA block inactive, Menin-MLL TR inh inconclusive and Akt phos inh inactive.
For CC12CCC(C/C1=N/NC(=O)COc1ccccc1Cl)C2(C)C (stereo not drawn) the results were S-ASM inh inactive, Menin MLL FP FL inactive, MBNL1 CUG block inactive, CXXC DNA block inactive, Menin-MLL TR inh inconclusive and Akt phos inh inactive.
Screening CCC(CC)NC(=O)Nc1ccc(F)c(Cl)c1 returned S-ASM inh inactive, Menin MLL FP FL inactive, MBNL1 CUG block 40µM, CXXC DNA block inactive, Menin-MLL TR inh inactive, Akt phos inh inactive, MBNL1 TRFRET inconclusive, MBNL1 AlphaScrn inactive and MBNL1 HTRF CS inactive.
